PubChem BioAssay (Tox21)
Unmarked numbers belong to inactive results. Results filed as inconclusive are left out. Where a call stands in place of a potency, no number is given. Active and inactive are the calls of the source. Unless noted, calls come from the whole dose curve; as a rule, active = well fitted curve in the direction sought with a large enough effect in the repeat runs; inconclusive = weak or mixed curves; inactive = no such curve, though single readings can be large; an effect the other way counts as inactive or inconclusive.

Experiments:
[1] = Caspase-3/7 induction in HepG2 cells by small molecules, qHTS assay (AID 1346978); note: nearly all actives have a fitted effect of over 15% in size; note: potency is the fitted concentration of half-maximal effect
Procedure, shortened: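 Wild-type HepG2 cells (2,000/well) were settled 5 h at 37 C, 5% CO2, then exposed to compounds in DMSO for 17 h. Caspase-3/7 activity was read by luminescence 30 min after adding Caspase-Glo 3/7 reagent at room temperature.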

[2] = Caspase-3/7 induction in CHO-K1 cells by small molecules, qHTS cell viability counter screen (AID 1346979); note: nearly all actives have a fitted effect of over 35% in size; note: potency is the fitted concentration of half-maximal effect
Procedure, shortened: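 Following a 5hr settling period, CHO-K1 cells at 1,500 per well received DMSO-dissolved compounds. Cell viability was quantified 16hr later by CellTiter-Fluor fluorescence, measured after 1hr with reagent at 37C.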

[3] = Caspase-3/7 induction in CHO-K1 cells by small molecules, qHTS assay (AID 1346980); note: nearly all actives have a fitted effect of over 15% in size; note: potency is the fitted concentration of half-maximal effect
Procedure, shortened: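 Wild-type cells were seeded at 1,500 per well and settled 5 hr at 37 C, 5% CO2, then exposed to DMSO-dissolved compounds for 17 hr. Caspase-Glo 3/7 reagent was added, and luminescence was read after 30min at room temperature.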

[4] = Caspase-3/7 induction in HepG2 cells by small molecules, qHTS cell viability counter screen (AID 1346981); note: nearly all actives have a fitted effect of over 30% in size; note: potency is the fitted concentration of half-maximal effect
Procedure, shortened: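 Multiplexed with the caspase-3/7 assay: HepG2 cells, 16 hr compound treatment, CellTiter-Fluor viability detection by fluorescence.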

[5] = target: Acetylcholinesterase (Homo sapiens) (UniProt P22303); assay: Acetylcholinesterase (AChE) small molecule antagonists: colormetric cell-based qHTS assay (AID 1347395; calls by dose curve; note: nearly all actives have a fitted effect of over 30% in size; note: potency is the fitted concentration of half-maximal effect)
Procedure, shortened: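 After overnight attachment at 37 C, SH-SY5Y cells get 30 min compound exposure; detection cocktail (acetylthiocholine, DTNB) then incubates 90 min at 37 C, and absorbance reflects AChE-generated thiocholine.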

[6] = target: Acetylcholinesterase (Homo sapiens) (UniProt P22303); assay: Acetylcholinesterase (AChE) small molecule antagonists: enzyme-based qHTS assay (AID 1347397; calls by dose curve; note: nearly all actives have a fitted effect of over 55% in size; note: potency is the fitted concentration of half-maximal effect); conditions: Potency: AChE enzyme activity inhibition
Procedure, shortened: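 Human recombinant acetylcholinesterase; substrate acetylthiocholine; thiocholine quantified with DTNB (colorimetric). Compound preincubation 30 min RT; reaction 10 min RT.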

[7] = target: Nuclear receptor subfamily 1 group I member 2 (Rattus norvegicus) (UniProt Q9R1A7); assay: Rat pregnane X receptor (rPXR) activation by small molecules, qHTS assay (AID 1346983); conditions: rPXR luciferase reporter cells, One-Glo luminescence, 24 h; max activation: hits give high values; note: nearly all actives have a fitted effect of over 20% in size
Procedure, shortened: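 Cell-based rPXR luciferase reporter assay, 2,000 cells per well, rested 5hr at 37 C before compound addition in DMSO, then 24 hr at 37 C. One-Glo reagent was added and luminescence read after 30 min at room temperature.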

[8] = target: Nuclear receptor subfamily 1 group I member 2 (Homo sapiens) (UniProt O75469); assay: Human pregnane X receptor (PXR) small molecule agonists, qHTS assay (AID 1346982); note: nearly all actives have a fitted effect of over 35% in size; note: potency is the fitted concentration of half-maximal effect
Procedure, shortened: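 We seeded PXR-Luc HepG2 cells in assay medium containing 5% charcoal-stripped FBS, added compounds 5 hr later, incubated 24 hr, and read luminescence with ONE-Glo reagent.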

[9] = target: Nuclear receptor subfamily 1 group I member 2 (Homo sapiens) (UniProt O75469); assay: CYP3A4 induction through human pregnane X receptor (PXR) by small molecules, qHTS assay (AID 1346984); note: nearly all actives have a fitted effect of over 40% in size; note: potency is the fitted concentration of half-maximal effect
Procedure, shortened: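 qHTS, concentration-response format: HepG2 DPX-2 line, PXR/CYP3A4-luc. Exposure 24 h, 37C. Substrate Luciferin-IPA 3uM final, 3 h. Detection One-Glo, 30 min RT.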

[10] = target: Nuclear receptor subfamily 1 group I member 2 (Homo sapiens) (UniProt O75469); assay: Human pregnane X receptor (PXR) activation by small molecules, qHTS assay (AID 1346985); note: potency is the fitted concentration of half-maximal effect; nearly all actives have a fitted effect of over 40% in size
Procedure, shortened: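 DPX-2 cells (HepG2 co-transfected with a PXR response element and a CYP3A4-promoter luciferase construct) were seeded at 2,000 per well, rested 5 hr at 37C, then exposed to DMSO-dissolved compounds for 24 hr. Activation was read as luciferase luminescence.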

Sequence of Nuclear receptor subfamily 1 group I member 2 (Homo sapiens) (O75469 whole entry, looked up): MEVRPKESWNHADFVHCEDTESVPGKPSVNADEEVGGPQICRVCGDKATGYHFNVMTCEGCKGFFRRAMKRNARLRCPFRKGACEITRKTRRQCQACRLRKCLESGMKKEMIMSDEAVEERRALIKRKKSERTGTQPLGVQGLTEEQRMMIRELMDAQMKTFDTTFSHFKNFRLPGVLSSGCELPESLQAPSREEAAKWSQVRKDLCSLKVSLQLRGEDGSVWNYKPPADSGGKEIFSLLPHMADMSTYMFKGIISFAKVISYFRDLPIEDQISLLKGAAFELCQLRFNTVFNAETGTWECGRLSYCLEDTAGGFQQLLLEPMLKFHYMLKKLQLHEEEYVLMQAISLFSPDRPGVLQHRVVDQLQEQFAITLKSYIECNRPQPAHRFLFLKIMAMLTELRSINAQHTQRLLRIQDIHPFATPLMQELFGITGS
Sequence of Acetylcholinesterase (Homo sapiens) (P22303 whole entry, looked up): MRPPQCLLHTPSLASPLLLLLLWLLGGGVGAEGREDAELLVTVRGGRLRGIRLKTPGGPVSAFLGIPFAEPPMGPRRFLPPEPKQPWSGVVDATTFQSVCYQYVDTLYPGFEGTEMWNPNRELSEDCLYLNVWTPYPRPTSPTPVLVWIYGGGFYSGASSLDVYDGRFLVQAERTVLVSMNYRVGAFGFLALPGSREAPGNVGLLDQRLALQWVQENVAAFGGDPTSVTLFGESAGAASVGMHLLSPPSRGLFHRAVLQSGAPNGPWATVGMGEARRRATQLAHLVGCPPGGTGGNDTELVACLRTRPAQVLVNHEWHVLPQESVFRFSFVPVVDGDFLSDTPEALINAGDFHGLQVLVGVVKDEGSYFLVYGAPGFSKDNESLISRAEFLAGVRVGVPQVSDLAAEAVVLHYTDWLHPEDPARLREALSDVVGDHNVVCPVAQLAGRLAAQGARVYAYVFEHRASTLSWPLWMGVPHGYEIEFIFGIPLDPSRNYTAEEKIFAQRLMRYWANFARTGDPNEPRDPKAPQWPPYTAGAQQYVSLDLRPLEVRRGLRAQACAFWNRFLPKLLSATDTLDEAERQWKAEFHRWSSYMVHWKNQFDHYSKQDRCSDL
Sequence of Nuclear receptor subfamily 1 group I member 2 (Rattus norvegicus) (Q9R1A7 whole entry, looked up): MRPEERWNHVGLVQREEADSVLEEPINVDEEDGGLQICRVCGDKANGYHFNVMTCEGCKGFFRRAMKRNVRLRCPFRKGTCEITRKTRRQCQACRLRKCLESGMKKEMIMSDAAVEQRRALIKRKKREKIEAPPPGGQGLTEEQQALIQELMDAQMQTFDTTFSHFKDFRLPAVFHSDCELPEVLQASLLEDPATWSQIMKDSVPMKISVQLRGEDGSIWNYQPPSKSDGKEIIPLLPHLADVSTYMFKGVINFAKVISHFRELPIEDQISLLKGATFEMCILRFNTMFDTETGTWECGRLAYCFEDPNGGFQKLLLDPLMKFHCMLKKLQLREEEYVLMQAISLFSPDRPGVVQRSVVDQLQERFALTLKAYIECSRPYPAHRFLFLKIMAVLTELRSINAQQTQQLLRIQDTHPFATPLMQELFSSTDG

## [Cl][Sn]([c]1ccccc1)([c]1ccccc1)[c]1ccccc1
[1]
  Potency: 1.46 µM (active)
[2]
  Potency: 0.326 µM (active)
[3]
  Potency: 0.326 µM (active)
[4]
  Potency: 5.8 µM (active)
[5]
  activity, negative = inhibition: 1.75% [at 23.6 µM]
[6]
  activity change, negative = inhibition: 0% [at 23.6 µM]

## O=c1oc2ccccc2c(O)c1Cc1c(O)c2ccccc2oc1=O
[1]
  Potency: inactive
[2]
  Potency: inactive
[3]
  Potency: inactive
[4]
  Potency: inactive
[7]
  max activation: -3.67%
[5]
  Potency: inactive
[6]
  Potency: inactive

## c1ccc2c(c1)[nH]c1cnccc12
[1]
  Potency: inactive
[2]
  Potency: inactive
[3]
  Potency: inactive
[4]
  Potency: inactive
[5]
  Potency: inactive
[6]
  Potency: inactive

## Nc1ccc([N+](=O)[O-])cc1Cl
[1]
  Potency: inactive
[2]
  Potency: 61.1 µM (active)
[3]
  Potency: inactive
[8]
  Potency: inactive
[5]
  Potency: inactive
[6]
  Potency: inactive

## COP(=S)(OC)Oc1cc(Cl)c(Br)cc1Cl
[1]
  Potency: inactive
[3]
  Potency: inactive
[4]
  Potency: inactive
[8]
  Potency: 12.2 µM (active)
[6]
  Potency: inactive

## O=[N+]([O-])c1ccc(Oc2ccc(C(F)(F)F)cc2[N+](=O)[O-])cc1
[1]
  Potency: inactive
[3]
  Potency: inactive
[4]
  Potency: inactive
[8]
  Potency: 17.2 µM (active)
[5]
  Potency: inactive
[6]
  Potency: inactive

## Cc1cc(Cl)ccc1O[C@H](C)C(=O)O
[1]
  Potency: inactive
[3]
  Potency: inactive
[4]
  Potency: inactive
[8]
  Potency: inactive
[5]
  Potency: inactive
[6]
  Potency: inactive

## Nc1ccccc1C(=O)Oc1ccc2ccccc2c1
[1]
  Potency: inactive
[3]
  Potency: inactive
[4]
  Potency: inactive
[8]
  Potency: 27.3 µM (active)
[5]
  Potency: inactive
[6]
  Potency: inactive

## CC(C)[C@H](C(=O)O[C@H](C#N)c1cccc(Oc2ccccc2)c1)c1ccc(Cl)cc1
[1]
  Potency: inactive
[3]
  Potency: inactive
[4]
  Potency: inactive
[8]
  Potency: 4.32 µM (active)
[5]
  Potency: inactive
[6]
  Potency: inactive

## CC(C)CCCCCCCOP(=O)(Oc1ccccc1)Oc1ccccc1
[1]
  Potency: inactive
[3]
  Potency: inactive
[4]
  Potency: inactive
[8]
  Potency: 6.89 µM (active)
[5]
  Potency: inactive
[6]
  Potency: inactive

## CCC(C)c1cc([N+](=O)[O-])cc([N+](=O)[O-])c1OC(=O)C=C(C)C (stereo not drawn)
[1]
  Potency: inactive
[2]
  Potency: 43.3 µM (active)
[3]
  Potency: inactive
[8]
  Potency: 61.1 µM (active)
[5]
  Potency: inactive
[6]
  Potency: inactive

## CCOC(=O)CC(=O)CCl
[1]
  Potency: inactive
[3]
  Potency: inactive
[4]
  Potency: inactive
[8]
  Potency: inactive
[5]
  Potency: inactive
[6]
  Potency: inactive

## CC(Cc1ccc(C(C)(C)C)cc1)CN1C[C@@H](C)O[C@@H](C)C1 (stereo partly drawn)
[1]
  Potency: inactive
[3]
  Potency: inactive
[4]
  Potency: inactive
[8]
  Potency: 30.6 µM (active)
[5]
  Potency: inactive
[6]
  Potency: inactive

## C[C@@H](Oc1ccc(Cl)cc1Cl)C(=O)O
[1]
  Potency: inactive
[3]
  Potency: inactive
[4]
  Potency: inactive
[8]
  Potency: inactive
[5]
  Potency: inactive
[6]
  Potency: inactive

## Oc1cccc(-c2ccccc2)c1
[1]
  Potency: inactive
[3]
  Potency: inactive
[4]
  Potency: inactive
[8]
  Potency: 48.6 µM (active)
[5]
  Potency: inactive
[6]
  Potency: inactive

## CC(C)[C@H](C(=O)OC(C#N)c1cccc(Oc2ccccc2)c1)c1ccc(OC(F)F)cc1 (stereo partly drawn)
[1]
  Potency: inactive
[3]
  Potency: inactive
[4]
  Potency: inactive
[8]
  Potency: 9.69 µM (active)
[5]
  Potency: inactive
[6]
  Potency: inactive

## O=C(CCl)Nc1ccccc1
[1]
  Potency: inactive
[2]
  Potency: 54.5 µM (active)
[3]
  Potency: inactive
[5]
  Potency: inactive
[6]
  Potency: inactive

## O=[N+]([O-])c1cc(Cl)ccc1Cl
[1]
  Potency: inactive
[3]
  Potency: inactive
[4]
  Potency: inactive
[8]
  Potency: inactive
[5]
  Potency: inactive
[6]
  Potency: inactive

## c1ccc2cc3c(cc2c1)-c1cccc2cccc-3c12
[1]
  Potency: 7.59 µM (active)
[3]
  Potency: inactive
[4]
  Potency: inactive
[8]
  Potency: 2.4 µM (active)
[5]
  Potency: inactive
[6]
  Potency: inactive

## Nc1ccc(Cc2ccc(N)c(Cl)c2)cc1Cl
[1]
  Potency: inactive
[2]
  Potency: 59.1 µM (active)
[3]
  Potency: inactive
[8]
  Potency: 52.7 µM (active)
[5]
  Potency: inactive
[6]
  Potency: inactive

## CCOC(=O)C1(c2ccccc2)CCN(CCC(C#N)(c2ccccc2)c2ccccc2)CC1
[1]
  Potency: inactive
[3]
  Potency: inactive
[4]
  Potency: inactive
[8]
  Potency: 3.35 µM (active)
[9]
  Potency: 1.41 µM (active)
[10]
  Potency: 1.12 µM (active)
[5]
  Potency: inactive
[6]
  Potency: inactive

## O=C(CBr)c1ccc(O)cc1
[1]
  Potency: inactive
[3]
  Potency: inactive
[4]
  Potency: inactive
[8]
  Potency: inactive
[5]
  Potency: inactive
[6]
  Potency: inactive

## Cc1c(Cl)c(=O)oc2cc(OP(=O)(OCCCl)OCCCl)ccc12
[1]
  Potency: inactive
[3]
  Potency: inactive
[4]
  Potency: inactive
[8]
  Potency: 11.9 µM (active)
[7]
  max activation: 8.02%
[9]
  Potency: inactive
[5]
  Potency: 3.89 µM (active)
[6]
  Potency: 0.246 µM (active)

## CC(C)OC(=S)S
[1]
  Potency: inactive
[2]
  Potency: 27.3 µM (active)
[8]
  Potency: 17.2 µM (active)
[5]
  Potency: inactive
[6]
  Potency: inactive

## CC1(C)CC/C(=C/c2ccc(Cl)cc2)C1(O)Cn1cncn1 (stereo not drawn)
[1]
  Potency: inactive
[3]
  Potency: inactive
[4]
  Potency: inactive
[8]
  Potency: 12.1 µM (active)
[5]
  Potency: inactive
[6]
  Potency: inactive

## CCOc1cc(C(C)(C)C)ccc1C1COC(c2c(F)cccc2F)=N1 (stereo not drawn)
[1]
  Potency: inactive
[3]
  Potency: inactive
[4]
  Potency: inactive
[8]
  Potency: 37.1 µM (active)
[5]
  Potency: inactive
[6]
  Potency: inactive
